Test results from PubChem BioAssay AID463173 (ICCB-Longwood Screening Facility, Harvard Medical School, 2010).
Among all 52,000 compounds or so, about 1,700 (3.3%) were called active. The sample as a whole holds a higher share of actives than the screen did. Unmarked numbers belong to inactive results. Rule as the data show it: active = survival mostly below about 52% (no sharp cut-off); inactive = mostly above about 56%.

These compounds were tested on Wild type (assay: growth inhibition of S. aureus wild type versus tarO mutant, primary screen, teichoic acid synthesis inhibitors, RN4220, OD600 (AID 463173)). Details: S. aureus RN4220 wild type/DeltatarO growth, OD600, 18 h, hits give low values, screened at 18.75 µg/mL (by protocol).

SMILES	survival
Fc1ccc(Nc2nc3nonc3nc2Nc2cccc(C(F)(F)F)c2)cc1	-1% (active)
CN1CCN(C(=O)c2cnn(-c3ccc(F)cc3F)c2C2CCN(C(=O)OC(C)(C)C)CC2)CC1	87%
COc1ccc(N2CCN(C(=O)c3cc4c(=O)n(Cc5cccs5)ccc4nc3C)CC2)cc1	101%
Cc1cccc(CNC(=O)c2cnc3c(-c4cccc(C)c4)c(C)nn3c2C)c1	-1% (active)
Cc1ccccc1NC(=O)c1c(NC(=O)Cc2ccccc2)sc2c1CCC2	48%
Cc1cc(C)c(C#N)c(N2CCN(c3cccc(C)c3C)CC2)n1	109%
O=C(CCC(=O)N1CC2CCCN2c2ccccc21)NCc1ccccc1Cl (stereo not drawn)	69%
CCOC(=O)c1cnc(N2CCN(c3cccc(C)c3C)CC2)c2ccccc12	85%
CCCCCC(=O)N1c2ccccc2C(C)(c2ccccc2)CC1(C)C (stereo not drawn)	-2% (active)
CCOC(=O)C1CCCN(c2c(C(=O)c3ccccc3)cnc3ccc(F)cc23)C1 (stereo not drawn)	22%
COc1cc(-c2nc(SCC(=O)Nc3ccc(C)cc3)c(-c3ccc(F)cc3)[nH]2)cc(OC)c1OC	106%
Cc1ccc(Nc2ncnc3c2nc2n3CCCC2)c(Br)c1	111%
CCN(CC)C(=O)c1ccc2c(c1)N(Cc1c(F)cccc1Cl)C(=O)c1ccccc1S2	16% (active)
COc1ccc(C(C)=O)cc1CSc1nc(NCCc2ccccc2)c2ccccc2n1	47%
COc1ccc(CN(CCN)C2CC(C)N(C)CC2C)cc1 (stereo not drawn)	105%
O=C(CSc1nc(=O)n(Cc2ccco2)c2c1CCC2)NCc1ccccc1	72%
Cc1ccc(C(=O)CSc2nc3cc(C(=O)NC4CCCC4)ccc3c(=O)n2CC2CCCO2)cc1 (stereo not drawn)	75%
COc1ccc(/C=C/c2nc(-c3ccccc3O)n(-c3ccccc3)n2)cc1OC	8% (active)
Cc1ccccc1N(C)S(=O)(=O)c1nnc(NC(=O)c2ccccc2F)s1	33%
Cc1ccc(C2=CC(c3ccc(Cl)cc3)n3nc(-c4ccc(C)cc4)nc3N2)cc1 (stereo not drawn)	1% (active)

SMILES	survival
Cc1ccccc1C(=O)Nc1cccc(C(=O)OCc2cc(=O)n3ccsc3n2)c1	64%
CC(C)/C=N/NC(=O)c1ccc2c(c1)NC(=O)C(C)(C)O2	108%
CCCOc1ccccc1Cn1c(=O)sc2ccccc21	-5% (active)
CCOC(=O)Cc1c(C)nc2cc(-c3ccc(C(C)(C)C)cc3)nn2c1C	-2% (active)
Cc1ccc(S(=O)(=O)Nc2nc3n(n2)C(c2ccc(Cl)cc2)C=C(c2ccccc2)N3)cc1 (stereo not drawn)	-4% (active)
Cc1cccc(S(=O)(=O)c2cn(Cc3ccccc3)c3cc(N4CCCCC4)c(F)cc3c2=O)c1	99%
CC1CCN(C(=O)Cn2c(SCC(=O)NC(C)(C)C)nc3ccccc32)CC1	102%
CCN(CC)CC(=O)Nc1nc2ccc(OC)cc2s1	103%
Cc1cc(C)cc(NC(=O)CN2C(=O)c3ccccc3Sc3ccc(C(=O)N4CCOCC4)cc32)c1	69%
COc1cccc(C(=O)N(Cc2ccco2)c2ccccn2)c1	103%
Cc1ccc(C)c(CN2C(=O)C(O)(c3c[nH]c4ccccc34)c3ccccc32)c1 (stereo not drawn)	116%
O=C(Nc1ccc(F)cc1F)c1cc(CN2CCOCC2)on1	69%
Cc1cccc(NC(=O)c2cc(-c3ccc4c(c3)OCCO4)on2)c1	78%
NNC(=O)CCC(=O)Nc1ccccc1	112%
CC(C)CCOc1ccc(Cn2c(=O)sc3ccccc32)cc1	-3% (active)
Cc1nnc(NC(=O)CSc2nccn2Cc2ccc(F)cc2)s1	-2% (active)
Cc1ccccc1OCCCCn1c(CCNC(=O)C(C)(C)C)nc2ccccc21	65%
CCCCC(=O)OC1=C(C(=O)c2ccccc2)N(CCC)S(=O)(=O)c2ccccc21	43%
Cc1noc2nc(C(=O)O)nc(N3CCCCC3)c12	73%
CC(=O)Nc1ccc(S(=O)(=O)N2CCN(Cc3ccccc3Cl)CC2)cc1	117%

SMILES	survival
COc1ccc(NC(=O)CSc2ncc3c(n2)-c2cc(Cl)ccc2N(Cc2ccccc2F)S3(=O)=O)cc1	65%
Cc1cc(C)cc(OCC(=O)Nc2ccc(S(=O)(=O)Nc3onc(C)c3C)cc2)c1	73%
COc1cccc(NC(=O)N(Cc2cn(C)c3ccccc23)C2CCCCC2)c1	0% (active)
Cc1ccc(CSc2cn(CCNC(=O)c3cccs3)c3ccccc23)cc1	62%
COc1ccc(-c2cc(C(=O)Oc3cccc(C)c3)c3cc(C)ccc3n2)cc1	19%
Cc1ccc(C2Nc3ccccc3-n3c(-c4ccccc4)c4c(=O)n(C)c(=O)n(C)c4c32)o1 (stereo not drawn)	74%
CC(C)(C)OC(=O)N1CCC(c2c(C(=O)NC3CCN(Cc4ccccc4)CC3)cnn2-c2cccc(F)c2)CC1	76%
CC1(C)CC(NC(=O)NCc2ccc3c(c2)OCO3)CC(C)(CNC(=O)NCc2ccc3c(c2)OCO3)C1 (stereo not drawn)	117%
COc1ccc2c(CNC3CCCCCC3)c(C(=O)O)n(Cc3ccccc3F)c2c1	89%
CC(=O)Nc1ccc(S(=O)(=O)NCCc2cn3ccsc3n2)cc1	72%
COCCN(Cc1cc2ccc(C)c(C)c2nc1Cl)C(=O)N1CCOCC1	104%
CCOC(=O)c1cnc2c(ccc3ccccc32)c1Nc1cccc(C(F)(F)F)c1	37%
CCn1c(CN2CCOCC2)nc2cc(NC(=O)c3ccc([N+](=O)[O-])cc3)ccc21	90%
O=C(/C=C/c1cn(CC(O)CN2CCc3ccccc32)c2ccccc12)c1ccc(Br)cc1 (stereo not drawn)	70%
CCCOc1ccc(CNC(=O)C2CCN(c3nc4ccccc4nc3C(F)(F)F)CC2)cc1	59%
COc1cccc(-c2nc(CS(=O)(=O)CC(=O)N3CCN(c4ccccc4)CC3)c(C)o2)c1	94%
O=C(Nc1cccc(C(F)(F)F)c1)c1cccs1	116%
COc1ccccc1C(=O)NC(=O)Nc1ccc(-n2nc(C(F)(F)F)cc2C(F)(F)F)cc1	101%
